Laboratory results: PubChem BioAssay (Tox21)
Results filed as inconclusive are left out. Unmarked numbers belong to inactive results. Activity calls are given as the source filed them. Calls follow the shape of the dose curve; as a rule, active = well fitted cell-killing curve with a large enough effect in the repeat runs; inconclusive = weak or mixed curves; inactive = no such curve, though single readings can be large or run the other way.

Assay: qHTS assay for identifying genotoxic compounds that show differential cytotoxicity against isogenic chicken DT40 cell lines with known DNA damage response pathways - Rad54/Ku70 mutant cell line (AID 743015); also: nearly all actives have a fitted effect of over 60% in size
Conditions: DT40 Rad54/Ku70 mutant viability, CellTiter-Glo, 40 h; series mostly up to 66.8 µM; activity change, negative = cytotoxicity: at the top concentration
Text: National Center for Advancing Translational Sciences [NCATS]
NIH Chemical Genomics Center [NCGC]
U.S. Environmental Protection Agency [EPA]
National Institutes of Environmental Health Sciences [NIEHS]
National Toxicology Program [NTP]
U.S. Food and Drug Administration [FDA]
DNA repair pathways play a critical role in cellular homeostasis by repairing DNA damage induced by endogenous processes and xenobiotics. Isogenic chicken DT40 cell lines deficient in different DNA repair pathways can be used to identify genotoxic compounds and aid in characterizing the nature of the DNA damage induced. Two DNA repair-deficient cell lines with disrupted genes, Rad54/Ku70 or Rev3, were used to screen the Tox21 10K compound library. Possible genotoxicity was based on the presence of a significant increase in cytotoxicity in one or more of the DNA repair-deficient cell lines compared to that observed in the parental DNA repair-proficient cell line. CellTiter Glo viability assay (Promega, Madison, WI) was used to measure cell viability in these cells after compound treatment. This assay includes the data from the Rad54/Ku70 mutant cell line.
Tox21 Assay Protocol Summary:
300 DT40 mutant cells in 5 uL/well were dispensed into white, solid-bottom 1536-well plates using a Multidrop Combi (ThermoFisher Scientific, Waltham, MA) dispenser. After the assay plates were incubated at 37 C/5% CO2 for approximately 0.5 hour, 23 nL of compounds dissolved in DMSO, positive controls or DMSO only was transferred into the assay plate by a pintool work station (Kalypsys, San Diego, CA). The assay plates were incubated at 37 C/5% CO2 for 40 hours. After 5 uL per well of CellTiter-Glo reagent was added into each well of the assay plates, the plates were incubated for 30 min at room temperature and the luminescence intensity of the plates was measured using a ViewLux (PerkinElmer, Shelton, CT) plate reader.
% is scaled to controls: 0 for no effect and ±100 for the full control effect; potency is read from the fitted curve at half-maximal effect.

Row | Structure (SMILES) | Potency | activity change, negative = cytotoxicity
1 | CC(=O)N/N=C/c1ccc([N+](=O)[O-])o1 | 18.8 µM (active) | –
2 | O[C@@H]1CO[C@H]2[C@@H]1OC[C@@H]2O | – | 2.42%
3 | CCCCCCCCN | – | -1.62%
4 | CCCCCCNC(=O)n1cc(F)c(=O)[nH]c1=O | 11.9 µM (active) | –
5 | CN1CCCC(n2nc(Cc3ccc(Cl)cc3)c3ccccc3c2=O)CC1 (stereo not given) | 16.8 µM (active) | –
6 | Nc1ccc(N=Nc2ccccc2)c(N)c1 | 59.8 µM (active) | –
7 | CCCCCCCCCCCCCCN(CCO)CCO | 2.43 µM (active) | –
8 | CN1C(=O)N(c2ccccc2Br)Cc2cnc(Nc3ccc4c(c3)OCC(CO)O4)nc21 (stereo not given) | 6.86 µM (active) | –
9 | CC1=C(Br)C(=O)C(Br)=C/C1=C(/c1ccccc1S(=O)(=O)O)c1cc(Br)c(O)c(Br)c1C | 20.8 µM (active) | –
10 | CC(=O)c1ccc([N+](=O)[O-])cc1 | – | 1.68%
11 | CCOC(=O)c1ccc(C#Cc2ccc3c(c2)C(C)(C)CCS3)nc1 | 29.8 µM (active) | –
12 | COc1ccccc1NC(=O)c1cc2ccccc2cc1O | 30.6 µM (active) | –
13 | CC(=O)NC1(c2cccc(F)c2)CCN(CC[C@@]2(c3ccc(Cl)c(Cl)c3)CN(c3ccccc3)C(=O)CO2)CC1 | 48.7 µM (active) | –
14 | CO[C@]1(NC(=O)CSC(F)F)C(=O)N2C(C(=O)O)=C(CSc3nnnn3CCO)CO[C@H]21 | – | 0.439%
15 | CC(C)(c1ccccc1)c1ccccc1 | – | -0.843%
16 | CC(C)(O)c1ccc(CNC(=O)c2cccnc2Oc2ccc3nonc3c2)cc1 | 61.1 µM (active) | –
17 | Clc1cc(Cl)nc(Cl)n1 | – | 0.81% [at 95.1 µM]
18 | CN(C)CCN1C(=O)c2ccccc2N(C)c2ccccc21 | – | -5.32%
19 | CCCCCCC(C)(C)C(=O)O | – | 4.47%
20 | CN(C)CCC=C1c2ccccc2C=Cc2ccccc21 | 10.6 µM (active) | –

Row | Structure (SMILES) | Potency | activity change, negative = cytotoxicity
21 | C=C1CCC2CC1C2(C)C (stereo not given) | – | 3.53%
22 | C=C1C[C@@]23CC[C@H]4[C@@](C)(CCC[C@@]4(C)C(=O)O[C@@H]4O[C@H](CO)[C@@H](O)[C@H](O)[C@H]4O)[C@@H]2CC[C@]1(O[C@@H]1O[C@H](CO)[C@@H](O)[C@H](O[C@@H]2O[C@H](CO)[C@@H](O)[C@H](O)[C@H]2O)[C@H]1O[C@@H]1O[C@H](CO)[C@@H](O)[C@H](O)[C@H]1O)C3 | – | -0.929%
23 | O=C(Nc1cccc2c(=O)cc(-c3nn[nH]n3)oc12)c1ccc(OCCCCc2ccccc2)cc1 | – | 10.6%
24 | O=C=Nc1ccc(Cl)c(Cl)c1 | – | 2.42%
25 | CCn1cc(C(=O)O)c(=O)c2cc(F)c(N3CCNCC3)cc21 | inactive | –
26 | CCCCCC[C@@H](O)C/C=C\CCCCCCCC(=O)OCC(O)CO (stereo not given in full) | – | -13.9%
27 | CCCCCCCCC(CCCCCC)C(=O)O (stereo not given) | – | -12.2%
28 | CCc1ccccc1 | – | -0.196% [at 95.1 µM]
29 | CCCC(C(=O)OCCN(CC)CC)(c1ccccc1)c1ccccc1 | 18.8 µM (active) | –
30 | c1ccc(C[n+]2cccc3ccccc32)cc1 | 27.3 µM (active) | –
31 | CC(C)=CCC1C(=O)N(c2ccccc2)N(c2ccccc2)C1=O | 16.8 µM (active) | –
32 | CN1C(C(=O)Nc2ccccn2)=C(O)c2sccc2S1(=O)=O | – | 2.13% [at 30.7 µM]
33 | CC1(C)[C@H](C(=O)O)N2C(=O)C[C@H]2S1(=O)=O | – | -1.39%
34 | CCCCCCCCOc1ccc(C(=O)O)cc1 | – | 6.55%
35 | C=C(C)C(=O)OCCOCCOC(=O)C(=C)C | – | 25.4%
36 | CC(=O)OCC[N+](C)(C)C | – | 9.46%
37 | O=C1c2ccccc2C(=O)C1c1nc2ccccc2c(Br)c1O | – | -8.42%
38 | O=C(O)c1ccc(OCCCOc2ccc(C(=O)O)cc2)cc1 | – | 7.79%
39 | Clc1ccc(Nc2nnc(Cc3ccncc3)c3ccccc23)cc1 | 26.6 µM (active) | –
40 | CC(C)C(O)(c1ccc(OC(F)(F)F)cc1)c1cncnc1 (stereo not given) | 48.4 µM (active) | –
